The nature of assay [1]: P. berghei load reduction in hepatocytes – cell-based, HepG2, luciferase luminescence, HepG2 viability, primary screen (AID 624349; in the data active = parasite load remaining mostly below about 12%, no sharp cut-off; inactive = mostly above about 10%;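 note: 100% = mean of DMSO negative control wells on the same plate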). Particulars: P. berghei liver stage in HepG2, luciferase luminescence, concentration not given here; parasite load remaining: stronger effect = lower value; viability: measured here: HepG2 viability without parasites.
Assay [2] addresses 6-phosphogluconate dehydrogenase, decarboxylating (Homo sapiens) (UniProt P52209). Nature of the assay: inhibition of human phosphogluconate dehydrogenase – biochemical, recombinant enzyme, NADPH absorbance, primary screen (AID 1159550). Particulars: recombinant 6PGD, NADPH absorbance 341 nm; at 10 µM; stronger effect = higher value.
Assay [3] is described as follows: viability loss with induced miR-34 in A549 – imaging, A549 dox-inducible miR-34, nuclei and caspase counts, primary screen (AID 1347080;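 active = compounds whose cell count with miR-34 switched on is under 0.7 times the count with it off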). The following applies: A549 miR-34 inducible, Hoechst nuclei count, 48 h.
Assay [4] has as its target NAD(+) hydrolase SARM1 (Homo sapiens) (UniProt Q6SZW1). Nature of the assay: blocking NAD cleavage by SARM1 SAM-TIR – cell lysate, NAD-Glo luminescence (AID 1508614;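 active = compound whose remaining NAD level is above about 45 nM, limit read from the data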;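 note: higher remaining NAD means stronger inhibition of SARM1 NADase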). The following applies: SAM-TIR HEK293T lysate NADase, at 1 µM, stronger effect = higher value.
Assay [5] concerns the target Mitogen-activated protein kinase 7 (Homo sapiens) (UniProt Q13164). Put plainly: Gal4-ERK5 driven luciferase induction – cell-based, HTS, primary screen (AID 1508626;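 active = luciferase signal above three times the same-plate solvent-only control wells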;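 note: luciferase driven by Gal4-ERK5 fusion binding five Gal4 sites before minimal TATA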). The following applies: HeLa Gal4-ERK5 transactivation, 18 h, at 5 µM, stronger effect = higher value.

Each structure is given as a SMILES string. Several values for one entry are separate records, joined by “and”; a condition that tells them apart may be missing. Equal values may be shown once. Activity calls are given as the source filed them.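 Rule for the calls, unless noted: active = at least 20% inhibition of 6-phosphogluconate dehydrogenase activity; inactive = the rest.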

Sequence of Mitogen-activated protein kinase 7 (Homo sapiens) (Q13164 whole entry, looked up, the tested form may be a part): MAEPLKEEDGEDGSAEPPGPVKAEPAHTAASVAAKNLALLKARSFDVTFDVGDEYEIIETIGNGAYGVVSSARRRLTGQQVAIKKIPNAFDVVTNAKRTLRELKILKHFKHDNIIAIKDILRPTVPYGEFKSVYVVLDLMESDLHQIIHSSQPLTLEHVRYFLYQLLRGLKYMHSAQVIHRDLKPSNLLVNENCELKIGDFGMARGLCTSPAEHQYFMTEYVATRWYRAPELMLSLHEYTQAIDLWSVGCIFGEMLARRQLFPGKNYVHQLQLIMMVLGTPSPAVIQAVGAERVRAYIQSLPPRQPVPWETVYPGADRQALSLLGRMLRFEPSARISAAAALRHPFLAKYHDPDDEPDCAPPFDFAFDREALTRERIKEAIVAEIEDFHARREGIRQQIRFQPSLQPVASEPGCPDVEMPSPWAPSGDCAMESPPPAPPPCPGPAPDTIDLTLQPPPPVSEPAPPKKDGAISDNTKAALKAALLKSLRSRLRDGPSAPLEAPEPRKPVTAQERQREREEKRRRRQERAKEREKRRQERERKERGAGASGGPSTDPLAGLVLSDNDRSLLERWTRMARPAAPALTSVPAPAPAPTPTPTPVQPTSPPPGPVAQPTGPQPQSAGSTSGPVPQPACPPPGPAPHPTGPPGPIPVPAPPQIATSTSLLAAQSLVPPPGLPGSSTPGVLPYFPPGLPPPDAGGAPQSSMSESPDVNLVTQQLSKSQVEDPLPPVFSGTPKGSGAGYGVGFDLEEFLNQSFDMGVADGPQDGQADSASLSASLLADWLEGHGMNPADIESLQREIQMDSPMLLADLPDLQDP
Sequence of NAD(+) hydrolase SARM1 (Homo sapiens) (Q6SZW1 whole entry, looked up, the tested form may be a part): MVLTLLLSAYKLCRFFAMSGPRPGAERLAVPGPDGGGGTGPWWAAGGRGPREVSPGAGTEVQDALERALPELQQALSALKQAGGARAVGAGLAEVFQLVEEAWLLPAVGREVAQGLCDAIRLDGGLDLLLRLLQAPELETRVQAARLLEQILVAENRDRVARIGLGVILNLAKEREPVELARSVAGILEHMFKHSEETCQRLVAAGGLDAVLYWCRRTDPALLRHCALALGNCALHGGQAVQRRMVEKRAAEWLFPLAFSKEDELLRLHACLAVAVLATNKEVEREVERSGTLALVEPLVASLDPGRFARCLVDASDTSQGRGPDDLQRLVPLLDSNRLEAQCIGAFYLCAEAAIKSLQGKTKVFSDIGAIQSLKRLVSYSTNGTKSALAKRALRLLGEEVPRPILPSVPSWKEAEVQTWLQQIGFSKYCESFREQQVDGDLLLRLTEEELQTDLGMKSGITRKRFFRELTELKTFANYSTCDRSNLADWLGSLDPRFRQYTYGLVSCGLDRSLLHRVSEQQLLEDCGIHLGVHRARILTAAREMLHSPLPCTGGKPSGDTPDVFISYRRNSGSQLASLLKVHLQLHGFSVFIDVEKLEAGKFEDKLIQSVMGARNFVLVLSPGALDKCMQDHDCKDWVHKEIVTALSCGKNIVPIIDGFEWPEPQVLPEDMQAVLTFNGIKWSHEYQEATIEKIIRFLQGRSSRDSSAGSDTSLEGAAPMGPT
Sequence of 6-phosphogluconate dehydrogenase, decarboxylating (Homo sapiens) (P52209 whole entry, looked up): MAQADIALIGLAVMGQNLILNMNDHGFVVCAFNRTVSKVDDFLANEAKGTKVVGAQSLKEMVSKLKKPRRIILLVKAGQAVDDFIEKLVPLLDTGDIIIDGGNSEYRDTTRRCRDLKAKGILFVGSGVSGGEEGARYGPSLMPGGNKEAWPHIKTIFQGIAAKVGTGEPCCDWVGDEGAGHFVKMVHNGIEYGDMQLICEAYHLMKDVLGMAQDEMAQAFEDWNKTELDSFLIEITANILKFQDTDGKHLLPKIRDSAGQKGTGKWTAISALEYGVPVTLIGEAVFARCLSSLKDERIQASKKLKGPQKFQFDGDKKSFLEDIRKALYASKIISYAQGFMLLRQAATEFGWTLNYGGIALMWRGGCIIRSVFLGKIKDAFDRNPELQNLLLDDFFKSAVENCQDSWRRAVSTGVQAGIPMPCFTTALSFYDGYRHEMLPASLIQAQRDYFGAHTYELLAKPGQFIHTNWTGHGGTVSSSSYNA

With `CC12CC[C@H](CC1=O)C2(C)C`, the parasite load remaining in assay [1] was 74.1% (inactive) and 58.3% (inactive). Moreover, the viability (as a rule, the share of living cells, or the viability signal relative to a control) in assay [1] was 75% and 94.1%. Also, the inhibition (as a rule, the change of the read-out against control, counted positive when it falls) in assay [2] was 13.3% (inactive). In addition, the fold change in assay [3] (stronger effect = lower value, cell number ratio, induced over uninduced) was 0.849 (inactive); in assay [3] (measured here: relative caspase fold change +Dox/-Dox) it was 0.856. The cell count in assay [3] (measured here: total cells with miR-34 induction, stronger effect = lower value) came out at 10900; in assay [3] (measured here: total cells without miR-34 induction), 12800.

As for `O=C(O)c1cc(O)c2c(c1)[C@H]([C@H]1c3cc(C(=O)O)cc(O)c3C(=O)c3c(O[C@@H]4O[C@H](CO)[C@@H](O)[C@H](O)[C@H]4O)cccc31)c1cccc(O[C@@H]3O[C@H](CO)[C@@H](O)[C@H](O)[C@H]3O)c1C2=O`, the inhibition in assay [2] was 6.02% (inactive). Moreover, in assay [4], the remaining NAD is 11 nM (inactive). For the same compound, the luciferase signal in assay [5] was 76 AU (inactive).

Take `C[N+](C)(C)CCOP(=O)([O-])OP(=O)(O)OC[C@H]1O[C@@H](n2ccc(N)nc2=O)[C@H](O)[C@@H]1O`: the inhibition in assay [2] was -4.56% (inactive). In assay [4], the remaining NAD is 10 nM (inactive). Also, the luciferase signal in assay [5] was 76 AU (inactive).

For `COc1cc(OC)c2c(c1Cl)O[C@@]1(C(=O)CC(=O)C[C@H]1C)C2=O`, the inhibition in assay [2] was 4.62% (inactive). In addition, the luciferase signal in assay [5] is 48 AU (inactive).

For the compound `CC(=O)NC(CC(C)C)C(=O)O` (configuration not stated), the inhibition in assay [2] is 4.75% (inactive). Moreover, the remaining NAD in assay [4] is 10 nM (inactive).
